Measurements taken from PubChem BioAssay (NCI).
Compounds without any hit were thinned out: in the full panel of roughly 83,000, 20% have a hit.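 Percent growth is the endpoint: 0 to 100 indicates growth inhibition (40 means 60% inhibition), 0 means no net growth, and negative values indicate cell death.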 Unmarked numbers belong to inactive results. Active and inactive are the calls of the source. Rule for the calls: active = growth percent below 10; inactive = the rest.

Experiments:
Experiment in all cases: NCI-60 one-dose screen, 48 h (100 = growth as untreated, 0 = no growth, -100 = all killed)
Conditions in all cases: 10 µM unless noted
[1] = test system: HCT-15 colon
[2] = test system: HT29 colon
[3] = test system: SNB-75 CNS
[4] = test system: SNB-19 CNS
[5] = test system: PC-3 prostate
[6] = test system: SK-MEL-5 melanoma
[7] = test system: UACC-62 melanoma
[8] = test system: LOX IMVI melanoma
[9] = test system: SK-MEL-28 melanoma
[10] = test system: SK-MEL-2 melanoma
[11] = test system: EKVX NSCLC
[12] = test system: SN12C renal
[13] = test system: UO-31 renal
[14] = test system: TK-10 renal
[15] = test system: ACHN renal
[16] = test system: CAKI-1 renal
[17] = test system: A498 renal
[18] = test system: CCRF-CEM leukemia
[19] = test system: MOLT-4 leukemia
[20] = test system: U251 CNS

| SMILES | growth [1] | growth [2] | growth [3] | growth [4] [%] | growth [5] [%] | growth [6] | growth [7] | growth [8] | growth [9] | growth [10] [%] | growth [11] [%] | growth [12] | growth [13] | growth [14] [%] | growth [15] [%] | growth [16] [%] | growth [17] | growth [18] | growth [19] | growth [20] |
| --- | --- | --- | --- | --- | --- | --- | --- | --- | --- | --- | --- | --- | --- | --- | --- | --- | --- | --- | --- | --- |
| C[C@@H]1CC[C@@H]2[C@@H]1[C@H](OC(=O)/C=C/c1ccccc1)[C@]1(C3CCCCC3)C[C@@H](OC(=O)CO)[C@@]2(C)O1 | 66.2% | 38.4% | 88.4% | 88.2 | 22.8 | 85.9% | 73.3% | 76% | 83.8% | 92.3 | 68.6 | 16.6% | -51.7% (active) | 93.1 | 14.8 | 16.4 | -31.7% (active) | 62.8% | 61.6% |  |
| COc1ccc(-c2cc(NC(=O)Nc3ccc(O)cc3)no2)cc1 | 49.5% | 98.8% | 62.6% | 91.5 | 57.6 | 82.3% | 44.5% | 7.79% (active) | 101% | 102 | 77.2 | 74.8% | 41.9% | 96.9 | 55.4 | 31.2 | 30.9% | 31% | 19.2% |  |
| O=C(/C=C/c1ccc(Cl)cc1)c1ccc(O)c(CN2CCN(c3cc4c(cc3F)c(=O)c(C(=O)O)cn4C3CC3)CC2)c1 | 45.4% | 33.8% | 4.51% (active) | 33.2 | 47.3 | 29.8% | 38.2% | 38.6% | 62.1% | 68.6 | 62.4 | 26.8% | 33.4% | 73.8 | 32.5 | 45.5 | 39.9% | 43.9% | 66% |  |
| COc1ccc(-c2cnoc2-c2cc(OC)c3c(c2)OCCO3)cc1 | 4.48% (active) | 1.26% (active) | 13.2% | 29.5 |  | -27.8% (active) | 13.4% | 17.4% | 50.9% |  |  | 9.42% (active) | 39.6% | 71.8 | 21.1 | 33.5 | -8.01% (active) | -7.11% (active) | 6.08% (active) | -17% (active) |
| COc1ccc(-c2cc(C(=O)N=Nc3c(O)[nH]c4ccccc34)no2)cc1 | 104% | 99.5% | 66.5% | 91.5 | 97.5 | 98.9% | 100% | 99.7% | 109% | 97.9 | 97.4 | 94.9% | 81.5% | 118 | 107 | 86 | 84.6% | 101% | 106% |  |
| Clc1ccc(-c2nnc(COc3ccccc3Cl)o2)cc1 | 81% | 71% | 2.45% (active) | 86.7 | 89.1 | 91.4% | 79.7% | 81.5% | 85.1% | 99.1 | 86.9 | 97.8% | 77.5% | 69.9 | 22.7 | 84.3 | 98.7% | 92% | 90.5% |  |
| O=C(CO[N+](=O)[O-])Nc1ccc(C(=O)/C=C/c2ccc(Cl)cc2)cc1 | 58.9% | -23.4% (active) | 69.7% | 87.9 | 27.6 | 54.5% | 49.2% | -60.9% (active) | 86.8% | 81.7 | 67.9 | 46.8% | 32% | 45.7 | 62.3 | 74.9 | 103% | 20.1% |  |  |
| O=C1NC(=O)C(CC(=O)n2c(-c3ccccc3)nc3ccccc32)C(=O)N1 | 100% | 111% | 71.1% | 89.6 | 100 | 101% | 94.3% | 97.2% | 108% | 101 | 93.6 | 99.5% | 79.6% | 116 | 101 | 90.5 | 63.6% | 104% | 108% |  |
| CC1=N/C(=C\c2cccc(Br)c2)C(=O)O1 | 104% | 108% | 97.7% | 105 | 101 | 100% | 104% | 100% | 114% | 109 | 99.5 | 98.2% | 90.1% | 101 | 109 | 100 | 119% | 107% |  |  |
| Nc1cc(-c2nc3sccn3c2-c2ccnc(NCCCNS(=O)(=O)c3ccc(F)cc3)n2)ccc1F | 28.3% | 17.8% | 68.7% | 88 | 48.6 | 27.2% | 21.2% | 34.1% | 50.7% | 60.4 | 58.3 | 48.9% | 30.7% | 98.3 | 32.5 | 29.7 | 54.3% | 21.2% | 34% |  |
| COC(=O)[C@H](C(C)C)n1c(=O)c2cc(OC)c(OC)cc2c2cnc3[nH]ccc3c21 | 41.3% | 45.5% | 13.2% | 77.7 | 29.2 | 58.8% | 22.3% | 28.2% | 62.2% | 89.7 | 47.5 | 43.5% | 22% | 51.1 | 34 | 30.5 | -40.3% (active) | 39% | 1.15% (active) |  |
| CN(C)CCOc1ccc(-c2nc3ccc(-c4nc5ccc(N6CCN(C)CC6)cc5[nH]4)cc3[nH]2)cc1 | 101% | 42.4% | 89.8% | 69.4 | 76.2 | 37.5% | 2.8% (active) | 67.9% | 45.3% | 25.7 | 83.6 | 63.5% | 103% | 90.7 | 111 | 89.6 | 35.3% | 85.4% | 92% |  |
| CCCC(=O)Oc1ccc(/C(=C(/CC)Cc2ccccc2)c2ccc(OCCN3CCCC3)cc2)cc1 | 41.8% | 16.5% | 62.5% | 94.2 | 70 | 66.2% | 23.7% | 25.2% | -19.8% (active) | 103 | 81.4 | 99.4% | 66.5% | 87.8 | 87.3 | 85.2 | 71.9% | 84.4% | 51.6% |  |
| O=C(/C=C/c1cccc(Br)c1)c1ccccc1 | 76.6% | 67.9% | 88.4% | 96 | 68.1 | 92.3% | 92.6% | 78.2% | 100% | 93.3 | 88 | 96.6% | 71.1% | 69.7 | 95.7 | 90.6 | 87.5% | 86.2% |  |  |
| O=C(Cn1cc(CN2C(=O)c3ccccc3S2(=O)=O)nn1)Nc1ccc([N+](=O)[O-])cc1Cl | 102% | 108% | 97.4% | 98.2 | 95.4 | 99.7% | 81.8% | 92.1% | 97% | 91.9 | 103 | 94.3% | 82.7% | 112 | 95.3 | 91.8 | 103% | 93.4% | 96.5% |  |
| COc1ccccc1-c1ccc2c(N)c(C(=O)c3ccc4c(c3)OCO4)sc2n1 | 38.8% | 47% | 85.1% | 82.1 |  |  | 42% | 58% | 71.3% |  |  | 64.2% | 78.5% | 73.8 | 88.6 | 70.2 | 60.1% | 60.2% | 36.6% | 63.7% |
